# The supplement of paper PMC10849652
# Targets with a hit are over-represented here; the source holds about 7,900 in all. About 0.6% of all pairs of compound and target were hits.
# Compound: C=CC(=O)N1CCC[C@@H](n2nc(-c3ccc(Oc4ccccc4)cc3)c3c(N)ncnc32)C1 [ibrutinib]
# Experiment: log2 fold change, soluble protein after heating vs DMSO (PISA); higher = thermal stabilisation; K562 cells, 10 uM, 30 min; active = over 0.2 and 3.5 SD of the protein, either way, in both replicates (recomputed)
# Outline: (§1)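 Values are thermal stability changes relative to control samples and are taken from duplicates. They are stated as log2 fold changes. Before quantification by TMTpro 16plex LC-MS/MS with equalised channel sums, K562 cells at 2×10^6 cells/mL were treated with 10 μM compound for 30 min, heated in aliquots for 3 min across 48°C-58°C, pooled, extracted in PBS with 0.5% NP-40 at 4°C, and centrifuged at 21,000xg for 90 min to give the soluble supernatant.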
# UniProt Q9ULT8, sequence (Q9ULT8 whole entry, looked up): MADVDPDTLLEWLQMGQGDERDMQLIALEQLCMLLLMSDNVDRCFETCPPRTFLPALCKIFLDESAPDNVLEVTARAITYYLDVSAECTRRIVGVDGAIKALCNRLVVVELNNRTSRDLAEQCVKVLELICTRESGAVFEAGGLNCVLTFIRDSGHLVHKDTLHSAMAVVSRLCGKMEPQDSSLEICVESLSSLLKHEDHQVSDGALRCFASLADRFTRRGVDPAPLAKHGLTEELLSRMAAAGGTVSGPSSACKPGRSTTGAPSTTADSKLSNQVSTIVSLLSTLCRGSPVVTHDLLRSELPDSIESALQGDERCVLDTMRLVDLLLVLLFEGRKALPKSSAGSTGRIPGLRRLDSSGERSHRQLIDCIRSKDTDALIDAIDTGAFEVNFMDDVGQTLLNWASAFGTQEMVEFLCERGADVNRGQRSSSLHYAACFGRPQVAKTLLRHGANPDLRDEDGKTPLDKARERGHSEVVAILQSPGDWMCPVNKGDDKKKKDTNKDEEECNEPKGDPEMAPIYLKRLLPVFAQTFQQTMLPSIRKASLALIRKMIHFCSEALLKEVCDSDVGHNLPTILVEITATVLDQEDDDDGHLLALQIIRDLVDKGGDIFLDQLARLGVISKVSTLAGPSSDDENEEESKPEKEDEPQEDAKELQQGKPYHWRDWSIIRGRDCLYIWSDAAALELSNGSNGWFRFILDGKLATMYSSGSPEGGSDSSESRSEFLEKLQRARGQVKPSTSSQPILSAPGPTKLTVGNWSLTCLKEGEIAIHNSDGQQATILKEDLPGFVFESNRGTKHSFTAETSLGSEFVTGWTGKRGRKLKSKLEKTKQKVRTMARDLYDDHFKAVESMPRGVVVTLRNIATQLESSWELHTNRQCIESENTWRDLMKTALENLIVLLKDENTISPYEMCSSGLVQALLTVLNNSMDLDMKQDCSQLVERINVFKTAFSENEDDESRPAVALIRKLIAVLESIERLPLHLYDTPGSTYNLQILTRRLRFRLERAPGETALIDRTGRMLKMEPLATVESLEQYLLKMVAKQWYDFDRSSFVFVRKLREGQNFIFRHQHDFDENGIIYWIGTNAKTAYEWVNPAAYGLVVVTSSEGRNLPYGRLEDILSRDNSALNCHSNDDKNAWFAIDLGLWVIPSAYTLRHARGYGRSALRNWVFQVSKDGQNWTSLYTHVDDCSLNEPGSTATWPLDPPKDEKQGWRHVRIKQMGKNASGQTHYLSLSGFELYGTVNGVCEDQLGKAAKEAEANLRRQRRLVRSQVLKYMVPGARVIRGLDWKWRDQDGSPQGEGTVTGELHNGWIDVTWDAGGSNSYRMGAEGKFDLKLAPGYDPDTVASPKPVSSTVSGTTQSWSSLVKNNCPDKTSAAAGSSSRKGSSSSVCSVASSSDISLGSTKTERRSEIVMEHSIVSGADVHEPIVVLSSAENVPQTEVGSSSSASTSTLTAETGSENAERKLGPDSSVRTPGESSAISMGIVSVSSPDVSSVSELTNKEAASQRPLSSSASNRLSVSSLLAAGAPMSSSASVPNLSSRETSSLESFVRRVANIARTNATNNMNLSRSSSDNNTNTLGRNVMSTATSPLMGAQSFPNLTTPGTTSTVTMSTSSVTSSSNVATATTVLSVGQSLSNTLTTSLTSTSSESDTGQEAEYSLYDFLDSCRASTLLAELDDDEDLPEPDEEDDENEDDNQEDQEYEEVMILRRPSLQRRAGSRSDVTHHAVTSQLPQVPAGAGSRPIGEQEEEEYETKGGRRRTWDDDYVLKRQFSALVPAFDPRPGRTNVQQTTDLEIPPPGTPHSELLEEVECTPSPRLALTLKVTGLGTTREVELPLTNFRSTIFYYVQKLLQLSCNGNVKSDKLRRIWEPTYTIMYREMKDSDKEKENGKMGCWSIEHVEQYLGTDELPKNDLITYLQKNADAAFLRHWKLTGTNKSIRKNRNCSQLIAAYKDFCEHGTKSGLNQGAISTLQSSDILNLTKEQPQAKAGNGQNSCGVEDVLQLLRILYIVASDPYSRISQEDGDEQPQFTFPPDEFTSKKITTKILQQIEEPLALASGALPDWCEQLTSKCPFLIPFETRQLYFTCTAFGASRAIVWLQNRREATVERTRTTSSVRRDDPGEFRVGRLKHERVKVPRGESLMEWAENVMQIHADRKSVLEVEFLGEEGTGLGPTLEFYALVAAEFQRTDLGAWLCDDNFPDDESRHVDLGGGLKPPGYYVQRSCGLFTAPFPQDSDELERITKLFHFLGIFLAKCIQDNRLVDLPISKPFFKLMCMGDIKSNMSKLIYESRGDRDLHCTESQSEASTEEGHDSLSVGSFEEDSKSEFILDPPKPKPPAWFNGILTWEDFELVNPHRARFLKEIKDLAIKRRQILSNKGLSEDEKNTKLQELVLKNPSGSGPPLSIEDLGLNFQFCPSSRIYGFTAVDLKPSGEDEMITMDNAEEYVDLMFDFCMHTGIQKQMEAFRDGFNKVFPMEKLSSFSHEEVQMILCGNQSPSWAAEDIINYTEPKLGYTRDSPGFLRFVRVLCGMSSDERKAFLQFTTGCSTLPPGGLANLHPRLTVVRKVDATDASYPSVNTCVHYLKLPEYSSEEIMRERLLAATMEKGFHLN
# UniProt Q86UL3, sequence (Q86UL3 whole entry, looked up): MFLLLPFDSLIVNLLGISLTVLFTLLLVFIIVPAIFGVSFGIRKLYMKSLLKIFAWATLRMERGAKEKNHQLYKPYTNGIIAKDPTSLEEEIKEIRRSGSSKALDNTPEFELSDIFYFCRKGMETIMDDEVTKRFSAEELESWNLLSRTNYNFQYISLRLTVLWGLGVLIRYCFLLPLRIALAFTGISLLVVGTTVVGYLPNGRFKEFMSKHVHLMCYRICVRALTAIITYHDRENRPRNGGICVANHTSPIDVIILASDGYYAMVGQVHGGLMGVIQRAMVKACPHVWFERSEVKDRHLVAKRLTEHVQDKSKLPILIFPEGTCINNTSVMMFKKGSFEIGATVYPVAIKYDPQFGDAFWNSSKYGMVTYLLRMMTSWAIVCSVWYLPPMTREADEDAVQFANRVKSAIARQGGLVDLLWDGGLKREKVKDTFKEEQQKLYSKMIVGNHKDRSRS
# UniProt Q14527, sequence (Q14527 whole entry, looked up): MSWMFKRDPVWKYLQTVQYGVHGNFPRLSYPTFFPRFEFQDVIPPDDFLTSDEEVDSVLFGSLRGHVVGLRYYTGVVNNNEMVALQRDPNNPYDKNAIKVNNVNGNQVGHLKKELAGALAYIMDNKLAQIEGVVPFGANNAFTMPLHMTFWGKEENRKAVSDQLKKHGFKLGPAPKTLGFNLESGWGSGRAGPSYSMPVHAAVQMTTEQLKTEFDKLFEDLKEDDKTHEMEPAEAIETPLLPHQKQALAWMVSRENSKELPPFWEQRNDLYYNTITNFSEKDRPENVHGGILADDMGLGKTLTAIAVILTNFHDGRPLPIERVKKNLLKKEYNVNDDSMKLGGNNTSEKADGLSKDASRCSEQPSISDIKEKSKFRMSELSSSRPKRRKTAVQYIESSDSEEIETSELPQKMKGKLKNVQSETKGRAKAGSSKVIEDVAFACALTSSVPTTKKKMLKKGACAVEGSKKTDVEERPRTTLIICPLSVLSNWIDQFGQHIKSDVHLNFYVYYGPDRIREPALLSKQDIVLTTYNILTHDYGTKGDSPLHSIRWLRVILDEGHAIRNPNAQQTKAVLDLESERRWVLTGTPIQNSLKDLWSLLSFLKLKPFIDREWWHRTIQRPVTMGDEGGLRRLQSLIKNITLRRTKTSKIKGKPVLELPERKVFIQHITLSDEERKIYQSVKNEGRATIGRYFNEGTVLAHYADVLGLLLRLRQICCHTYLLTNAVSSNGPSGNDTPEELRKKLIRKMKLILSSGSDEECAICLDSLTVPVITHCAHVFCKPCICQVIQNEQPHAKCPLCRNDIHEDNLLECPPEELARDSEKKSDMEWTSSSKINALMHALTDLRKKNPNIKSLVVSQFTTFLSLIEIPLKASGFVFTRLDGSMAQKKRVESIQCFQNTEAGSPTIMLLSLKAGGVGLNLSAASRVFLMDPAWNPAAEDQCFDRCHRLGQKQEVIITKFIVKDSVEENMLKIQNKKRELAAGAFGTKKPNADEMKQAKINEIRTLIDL
# UniProt Q6P3S6, sequence (Q6P3S6 whole entry, looked up): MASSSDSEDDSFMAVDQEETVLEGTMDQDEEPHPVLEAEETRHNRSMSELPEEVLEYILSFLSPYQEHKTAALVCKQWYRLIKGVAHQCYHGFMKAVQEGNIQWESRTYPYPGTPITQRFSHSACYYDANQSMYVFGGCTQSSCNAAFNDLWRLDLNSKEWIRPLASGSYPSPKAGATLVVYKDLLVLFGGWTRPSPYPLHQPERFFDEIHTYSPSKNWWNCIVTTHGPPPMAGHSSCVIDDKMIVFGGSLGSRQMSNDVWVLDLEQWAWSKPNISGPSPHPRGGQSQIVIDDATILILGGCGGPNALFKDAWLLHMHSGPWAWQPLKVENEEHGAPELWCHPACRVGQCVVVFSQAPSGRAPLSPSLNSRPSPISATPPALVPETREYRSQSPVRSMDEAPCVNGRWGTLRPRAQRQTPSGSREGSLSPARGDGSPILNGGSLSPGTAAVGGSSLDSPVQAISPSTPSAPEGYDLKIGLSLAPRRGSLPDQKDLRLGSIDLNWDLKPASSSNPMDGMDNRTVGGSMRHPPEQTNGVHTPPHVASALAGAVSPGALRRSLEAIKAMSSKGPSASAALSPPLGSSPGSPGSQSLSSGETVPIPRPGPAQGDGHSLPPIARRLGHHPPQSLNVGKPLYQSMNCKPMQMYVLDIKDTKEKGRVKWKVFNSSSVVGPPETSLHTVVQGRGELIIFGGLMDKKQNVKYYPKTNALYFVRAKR
# UniProt Q00403, sequence (Q00403 whole entry, looked up): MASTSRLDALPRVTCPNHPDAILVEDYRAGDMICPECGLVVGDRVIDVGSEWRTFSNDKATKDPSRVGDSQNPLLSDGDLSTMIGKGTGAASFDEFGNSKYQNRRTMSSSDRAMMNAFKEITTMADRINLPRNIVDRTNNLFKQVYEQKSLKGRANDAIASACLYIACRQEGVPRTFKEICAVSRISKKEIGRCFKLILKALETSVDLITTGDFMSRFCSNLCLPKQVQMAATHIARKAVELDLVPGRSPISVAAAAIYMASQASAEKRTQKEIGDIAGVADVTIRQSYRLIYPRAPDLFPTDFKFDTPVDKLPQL
row,Target,log2 fold change
1,HMGB3 (UniProt O15347),0.038 (inactive)
2,HNRNPUL1 (UniProt Q9BUJ2),0 (inactive)
3,FANCD2 isoform 1 (UniProt Q9BXW9),0.025 (inactive)
4,HOOK3 (UniProt Q86VS8),-0.057 (inactive)
5,HECTD1 (UniProt Q9ULT8),-0.027 (inactive)
6,HDGFL2 (UniProt Q7Z4V5),-0.039 (inactive)
7,GTF2E1 (UniProt P29083),-0.06 (inactive)
8,IFI30 (UniProt P13284),0.049 (inactive)
9,GSK3B isoform 2 (UniProt P49841),0.019 (inactive)
10,GIGYF2 (UniProt Q6Y7W6),-0.039 (inactive)
11,GPAT4 (UniProt Q86UL3),-0.081 (inactive)
12,HTATIP2 isoform 3 (UniProt Q9BUP3),0.003 (inactive)
13,H2AZ1 (UniProt P0C0S5),0.087 (inactive)
14,IFRD2 isoform 2 (UniProt Q12894),0.063 (inactive)
15,GEMIN5 (UniProt Q8TEQ6),-0.014 (inactive)
16,HIC2 (UniProt Q96JB3),0.123 (inactive)
17,GTF2B (UniProt Q00403),-0.064 (inactive)
18,IDH3A (UniProt P50213),0.021 (inactive)

row,Target,log2 fold change
1,HNRNPF (UniProt P52597),-0.023 (inactive)
2,GAGE12F (UniProt P0CL80),0.025 (inactive)
3,GDE1 (UniProt Q9NZC3),0.031 (inactive)
4,GLB1 (UniProt P16278),0.033 (inactive)
5,FASTKD1 (UniProt Q53R41),-0.186 (inactive)
6,GALNT4 (UniProt Q8N4A0),0.011 (inactive)
7,HHEX (UniProt Q03014),0.059 (inactive)
8,HPCAL1 (UniProt P37235),-0.015 (inactive)
9,GNG5 (UniProt P63218),0.039 (inactive)
10,GLYR1 (UniProt Q49A26),-0.074 (inactive)
11,HLTF (UniProt Q14527),-0.028 (inactive)
12,GTF2E2 (UniProt P29084),-0.008 (inactive)
13,HADHB (UniProt P55084),0.074 (inactive)
14,HBZ (UniProt P02008),-0.001 (inactive)
15,FBXO42 (UniProt Q6P3S6),-0.009 (inactive)
16,GALNT11 (UniProt Q8NCW6),-0.088 (inactive)
17,GNB2 (UniProt P62879),0.003 (inactive)

# Compound: CC(=O)c1cnc2ccc(-c3cc(Cl)c(O)c(Cl)c3)nc2c1N[C@H]1CC[C@H](CN(C)C)CC1
# Experiment: as above
# Outline: as §1
row,Target,log2 fold change
1,HMGB3 (UniProt O15347),0.083 (inactive)
2,HNRNPUL1 (UniProt Q9BUJ2),-0.072 (inactive)
3,FANCD2 isoform 1 (UniProt Q9BXW9),-0.155 (inactive)
4,HOOK3 (UniProt Q86VS8),-0.018 (inactive)
5,HECTD1 (UniProt Q9ULT8),0.001 (inactive)
6,HDGFL2 (UniProt Q7Z4V5),0.011 (inactive)
7,GTF2E1 (UniProt P29083),-0.051 (inactive)
8,IFI30 (UniProt P13284),0.088 (inactive)
9,GSK3B isoform 2 (UniProt P49841),0.144 (inactive)
10,GIGYF2 (UniProt Q6Y7W6),-0.316 (active)
11,GPAT4 (UniProt Q86UL3),0.044 (inactive)
12,HTATIP2 isoform 3 (UniProt Q9BUP3),-0.034 (inactive)
13,H2AZ1 (UniProt P0C0S5),-0.125 (inactive)
14,IFRD2 isoform 2 (UniProt Q12894),0.369 (inactive)
15,GEMIN5 (UniProt Q8TEQ6),-0.155 (inactive)
16,HIC2 (UniProt Q96JB3),0.024 (inactive)
17,GTF2B (UniProt Q00403),-0.023 (inactive)
18,IDH3A (UniProt P50213),-0.008 (inactive)

row,Target,log2 fold change
1,HNRNPF (UniProt P52597),-0.1 (inactive)
2,GAGE12F (UniProt P0CL80),0.037 (inactive)
3,GDE1 (UniProt Q9NZC3),-0.009 (inactive)
4,GLB1 (UniProt P16278),-0.005 (inactive)
5,FASTKD1 (UniProt Q53R41),-0.043 (inactive)
6,GALNT4 (UniProt Q8N4A0),-0.061 (inactive)
7,HHEX (UniProt Q03014),0.005 (inactive)
8,HPCAL1 (UniProt P37235),0.028 (inactive)
9,GNG5 (UniProt P63218),0.047 (inactive)
10,GLYR1 (UniProt Q49A26),0.054 (inactive)
11,HLTF (UniProt Q14527),-0.134 (inactive)
12,GTF2E2 (UniProt P29084),-0.104 (inactive)
13,HADHB (UniProt P55084),-0.326 (inactive)
14,HBZ (UniProt P02008),-0.005 (inactive)
15,FBXO42 (UniProt Q6P3S6),-0.108 (inactive)
16,GALNT11 (UniProt Q8NCW6),-0.022 (inactive)
17,GNB2 (UniProt P62879),-0.013 (inactive)
